The list is not random: actives were taken first. Their share in the collection is about 4.4%.
ALOX12 inhib = inhibitors of human 12-lipoxygenase (ALOX12). P18054. purified 12-hLO, xylenol orange hydroperoxide absorbance. Potency, µM (series often up to 57.1 µM), hits mostly inhibitors. hit rate 0.12% among 150,000; note: nearly all actives have a fitted effect of over 55% in size
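Hydroperoxide formation by human 12-lipoxygenase from 40 uM arachidonic acid was followed colorimetrically via ferric-xylenol orange complex, using the 573/405 nm absorbance ratio. Enzyme concentration was 150 nM, with 30 min reaction at room temperature.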
HPGD inh = HPGD (human) dehydrogenase inhibition; Potency, µM, actives largely listed as inhibitors; purified HPGD, NADH fluorescence kinetic, PGE2 substrate; AID 894; hit rate 4.3% among 150,000; P15428; active = well fitted inhibition curve with a large enough effect, not every such curve was filed as active; inconclusive = small, poorly fitted or top-dose-only effect, or another doubt; inactive = no such curve, though single readings can be large or run the other way
Target sequence (P15428 whole entry, looked up): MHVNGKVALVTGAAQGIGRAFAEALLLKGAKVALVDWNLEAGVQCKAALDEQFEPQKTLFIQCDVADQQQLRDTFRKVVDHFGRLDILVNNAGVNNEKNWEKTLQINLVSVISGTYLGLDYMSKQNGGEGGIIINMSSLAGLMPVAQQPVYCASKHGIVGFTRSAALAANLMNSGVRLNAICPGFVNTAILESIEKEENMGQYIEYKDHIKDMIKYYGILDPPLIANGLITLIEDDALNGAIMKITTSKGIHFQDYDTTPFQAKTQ
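NADH formation kinetics: reaction with 30 uM PGE2 and 1 mM NAD+ (final), 20 nM enzyme, Tris-HCl pH 8 with Tween 20, after 15 min compound preincubation at room temperature. Fluorescence change, last versus first of five reads.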
p53ts 32C kill = cytotoxicity in p53ts cells at permissive temperature. Potency, µM (titrated, usually from 46.1 µM), hits mostly cytotoxic. H1299-p53A138V at 32C, ATP luminescence viability, 24 h. hit rate 0.93% among 130,000. AID 924; note: nearly all actives have a fitted effect of over 55% in size
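ATP-content luminescence (ATPlite) read-out after 24 h compound exposure at 32C in H1299-p53A138V cells (600/well). Tested up to 46 uM. Normalized to DMSO (0%) and 100 uM tamoxifen (100% killing); Hill-fit AC50.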
p53ts 39C tox = kills p53ts cells at the nonpermissive temperature | H1299-p53A138V viability at 39C, ATP luminescence, 24 h | Potency, µM (doses to about 46.1 µM), most hits filed as cytotoxic | hit rate 1.5% among 130,000; note: nearly all actives have a fitted effect of over 55% in size
Numbers stand for hits; . = inactive; ? = inconclusive; / = no result shown; ! = a repeat was not active; [ ] = another dose, or the depositor's remark. Unless noted, calls come from the whole dose curve; as a rule, active = well fitted curve in the direction sought with a large enough effect; inconclusive = small, poorly fitted or top-dose-only effect, or another doubt; inactive = no such curve, though single readings can be large; an effect the other way counts as inactive or inconclusive.

SMILES | ALOX12 inhib | HPGD inh | p53ts 32C kill | p53ts 39C tox
Cc1ccc(N(CC(=O)Nc2cc(C)ccc2C)S(=O)(=O)c2c(C)noc2C)cc1 | / | / | . | .
Cc1cc(C=O)c(C)n1-c1ccc(N2CCCC2)c([N+](=O)[O-])c1 | . | 14µM | / | /
Cc1nc(-c2ccccc2)sc1-c1ccc(SCC(=O)Nc2ccccc2)nn1 | / | / | . | .
N#Cc1c(NC(=O)C2CC=CCC2C(=O)O)sc2c1CCCCCC2 (stereo unspecified) | . | 18µM | / | /
COc1ccc(/C=C/C(=O)Nc2ccc3nc4c(c(Nc5ccccc5OC)c3c2)CCCC4)cc1 | / | / | . | .
Cc1c(NC(=O)C(C)(C)Oc2ccc(Cl)cc2)cccc1-c1nc2ccccc2o1 | / | / | . | .
Cc1cccc(C(=O)Nc2nc3c(s2)CCCC3)c1 | / | / | 10µM | 13µM
CCOc1ccc(-c2nc(SCC(=O)Nc3ccc4c(c3)OCCO4)c(-c3ccc(F)cc3)[nH]2)cc1 | / | / | . | 16µM
C=CCNC(=O)CCCOc1ccc(C)cc1 | . | 7.1µM | / | /
COc1ccccc1N1CCN(C(=O)c2c(C)oc3ncn(CC(C)C)c(=O)c23)CC1 | / | / | . | .
CC(=O)OC[C@H]1O[C@@H](ON=C(C)C)[C@H](OC(C)=O)[C@@H](OC(C)=O)[C@H]1OC(C)=O | / | / | .[9.22 µM] | .[9.22 µM]
Oc1ccc(Cl)cc1-c1cc(-c2ccco2)[nH]n1 | ? | 25.1µM | / | /
CCOc1ccc(C(=O)N2CCCCCC2)cc1 | . | 2µM | . | .
CCOc1ccc(C2=CS/C(=C(\C#N)c3nnc4n3CCCCC4)N2CC)cc1 | . | ? | . | .
O=C(CN1C(=O)C(c2ccc(F)cc2)=NC12CCCCCC2)Nc1ccccc1Cl | / | / | . | ?
COc1cccc(NC(=O)Cn2c(=O)n(Cc3ccccc3)c(=O)c3ccccc32)c1 | / | / | . | .
O=[N+]([O-])c1ccc(N2CCCC2)cc1N1CCCC1 | . | . | / | /
CN(c1ccccc1)S(=O)(=O)c1nnc(NC(=O)C2CCCCC2)s1 | / | / | 7.9µM | 16µM
O=C(COc1cc(=O)n2c(n1)SCCC2)c1ccccc1 | . | 16µM | . | .
CC(NCc1ccc2c(c1)n(C)c(=O)n2C)c1ccccc1 (stereo unspecified) | / | / | . | .
CCc1c(C)c2ccc(O)c(CN3CCN(c4cc(Cl)ccc4C)CC3)c2oc1=O | / | / | . | .
CC(=O)Nc1ccc2c(c1)nc1n2CCOC1 | . | . | / | /
CCOC(=O)CCN1C(=O)[C@@H]2[C@H]3C(=CC[C@H]2C1=O)C(=O)[C@H]1O[C@H]1[C@H]3O | / | / | .[9.22 µM] | .[9.22 µM]
c1csc(-c2nn3c(Cn4cnc5ccccc54)nnc3s2)c1 | . | ? | . | .
COc1ccccc1/C=C\C=N\n1c(-c2ccc(Cl)cc2)n[nH]c1=S | . | 12.6µM | / | /
SMILES | ALOX12 inhib | HPGD inh | p53ts 32C kill | p53ts 39C tox
Cc1cccc(NC(=O)c2ccc(-c3nc(CSc4ccccc4)c(C)o3)cc2)c1C | / | / | . | .
CN(C)c1ccc(/C=C(/NC(=O)c2ccccc2)C(=O)N/N=C/c2ccc([N+](=O)[O-])c(O)c2)cc1 | . | 16µM | / | /
O=C(/C=C/Nc1ccccc1)c1ccccc1 | . | . | / | /
CCn1c(SCC(=O)c2ccc(C)cc2)nnc1-c1ccncc1 | . | 31.6µM | / | /
COc1ccc(S(=O)(=O)N2CCC(C(=O)N3CCCC3)CC2)cc1Cl | . | . | . | .
CC(C)(C)CC(=O)Nc1ccc(Nc2ccccc2)cc1 | . | 14µM | / | /
Cc1ccccc1NC(=O)Cc1nc(CCl)cs1 | . | 20µM | / | /
C=CCN1C(c2ccccc2)=CS/C1=C(\C#N)c1nnc2n1CCCCC2 | . | 25.1µM | . | .
CC(/C=N/n1c(-c2ccc(C)cc2)n[nH]c1=S)=C\c1ccco1 | . | 2.5µM | . | .
Cc1[nH]c2ccccc2c1SCCNC(=O)c1ccc(F)cc1 | / | / | . | .
CC(C)c1ccc(Cc2cn3cc(-c4cc5ccccc5oc4=O)nc3s2)cc1 | / | / | . | .
CCOC(=O)C1CCCN(c2c(NCCN(C)Cc3ccccc3)c(=O)c2=O)C1 (stereo unspecified) | . | . | . | .
Cc1ccc(NC(=O)c2sc(-n3nc(C)c(Cc4ccc5c(c4)OCO5)c3C)nc2C)cc1C | / | / | . | .
O=C1CCCc2cc(S(=O)(=O)NCC3CCC(C(=O)Nc4ccccc4F)CC3)ccc2N1 (stereo unspecified) | / | / | . | .
COCCCNC(=O)NC(=O)c1ccccc1 | . | . | / | /
Cc1ccc(NC(=O)N(Cc2cn(C)c3ccccc23)C2CCCCC2)cc1C | / | / | ? | 13µM
COc1ccc(C2CC(=O)c3c([nH]c(C(=O)OC4CCCCCC4)c3C)C2)cc1 (stereo unspecified) | / | / | . | ?
COc1ccc(OC)c(CNC(=O)Cn2ncc3c([nH]c4ccc(C)cc43)c2=O)c1 | / | / | . | .
CCOC(=O)c1ccc2c(c1)N(Cc1ccc(F)cc1Cl)C(=O)c1ccccc1S2 | / | / | . | .
Fc1ccccc1CSc1ncnc2c1oc1ccccc12 | . | / | 12.6µM | 12.6µM
Cc1ccc2c(nc3s/c(=C/c4cccs4)c(=O)n32)c1C | . | 28µM | . | .
O=C(c1cnn2c(C(F)F)cc(-c3ccccc3)nc12)N1CCSCC1 | . | 10µM | . | .
Cc1ccc(C)c(N2CCN(c3nc4ccc(Cl)cc4n4cnnc34)CC2)c1 | / | / | . | .
OC[C@@H]1NC[C@@H](O)[C@H]1O | . | / | . | .
NNC(=O)c1cccc(COc2ccc3c(c2)CCC3)c1 | . | 20µM | / | /
SMILES | ALOX12 inhib | HPGD inh | p53ts 32C kill | p53ts 39C tox
Cc1ccc(-c2n[nH]c(=O)c3ccccc23)cc1S(=O)(=O)NCCN1CCOCC1 | . | 13µM | / | /
O=C1c2sc3nc4n(c(=O)c3c2CCC1Br)CCCCC4 (stereo unspecified) | . | 13µM | / | /
Clc1ccc(-c2n[nH]c3c2CCC3)cc1Cl | . | 17.8µM | / | /
Nc1cc(=O)[nH]c(SCc2csc(-c3ccccc3)n2)n1 | . | . | / | /
Cc1ccc(NC(=O)C(=O)NCC(c2cccnc2)N2CCOCC2)cc1Cl (stereo unspecified) | / | / | ? | 20µM
COC(=O)Cn1c(=NC(=O)C(C)C)sc2c(C)cc(C)cc21 | . | . | / | /
CC(C)c1ccc(/C=N/Nc2ccc(C(=O)O)cc2)cc1 | . | 14µM | / | /
O=C(CC1COc2ccccc2O1)NCc1ccccc1 (stereo unspecified) | . | . | . | .
CC(C)CNC(=O)COC(=O)c1ccc([N+](=O)[O-])cc1Cl | . | . | / | /
COCCNC(=O)CCCCCN1C(=O)CCC1=O | . | 15.8µM | . | .
CCOc1ccc(/C=C/[N+](=O)[O-])c2ccccc12 | ? | 11µM | / | /
Clc1ccc(-c2nnc3n2CCCC3)cc1 | . | . | / | /
CCOC(=O)c1c(NC(=O)OC)sc(C(=O)N(CC)CC)c1C | . | 28µM | . | .
CC(C)c1cc(C(=O)Nc2cc(Br)ccc2O)no1 | . | 8.9µM | / | /
CCn1c(SCC(=O)c2ccc(C)cc2)nnc1-c1ccoc1C | . | 31.6µM | . | .
CCC(Cc1ccccc1)NC(=O)Cn1ncc2c3ccccc3n(Cc3ccc(F)cc3)c2c1=O (stereo unspecified) | / | / | ? | 10µM
Cc1oc(-c2ccc(C(=O)N(C)Cc3ccccc3)cc2)nc1CN1CCc2ccccc21 | / | / | . | .

Screens: PubChem, National Center for Advancing Translational Sciences (NCATS)
